Screening results deposited in PubChem BioAssay by The Scripps Research Institute Molecular Screening Center.
This is a sample that favours compounds with a hit; in the whole collection about 3.5% have one here.
GPR151 activ – activators of human GPR151, primary screen, cell-based, PathHunter beta-arrestin, luminescence. G-protein coupled receptor 151 (Homo sapiens), Q8TDV0. PathHunter beta-arrestin GPR151 cells. activation, % at 11.2 µM. actives 1% (n = 650,000); in the data active = activation above about 4.9%;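 note: 0% = median of compound wells and 100% = cells with positive control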
Target sequence (Q8TDV0 whole entry, looked up): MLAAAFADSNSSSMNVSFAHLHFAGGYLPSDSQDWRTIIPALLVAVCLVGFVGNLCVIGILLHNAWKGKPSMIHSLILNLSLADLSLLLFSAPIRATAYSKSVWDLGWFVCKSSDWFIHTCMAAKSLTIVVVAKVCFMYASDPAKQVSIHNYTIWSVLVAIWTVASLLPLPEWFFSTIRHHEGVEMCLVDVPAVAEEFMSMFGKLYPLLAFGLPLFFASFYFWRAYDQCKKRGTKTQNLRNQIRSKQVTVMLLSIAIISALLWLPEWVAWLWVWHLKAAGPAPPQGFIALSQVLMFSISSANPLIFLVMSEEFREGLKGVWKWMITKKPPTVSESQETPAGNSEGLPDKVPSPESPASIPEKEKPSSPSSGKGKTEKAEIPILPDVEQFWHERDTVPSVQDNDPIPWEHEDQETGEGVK
TEAD-YAP inh – TEAD-YAP interaction inhibition, primary screen, TEAD-YAP interaction inhibitor project, luminescence, HEK-TIYL cells. AID 1259422, 2018. actives 1.4% (n = 640,000). TEAD-Gal4/YAP UAS-luciferase luminescence. inhibition, % at 9.12 µM; in the data active = inhibition above about 32%;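 note: 0% = median of test compound wells and 100% = reference inhibitor wells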
FBW7 act – FBW7 E3 ligase activators, primary screen, biochemical, AlphaScreen, human. actives 0.13% (n = 650,000). AID 1259310, 2017. AlphaScreen FBW7–phospho-cyclin E peptide binding, activator screen. normalized activity (activation), % at 26.1 µM; in the data active = normalized activity above about 1.9%;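 note: purified mutant Fbw7 with reduced substrate affinity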
MITF inh – MITF inhibitors, primary screen, biochemical, AlphaScreen, human; AlphaScreen MITF homodimerization, bead proximity signal; inhibition, % at 2.6 µM; Microphthalmia-associated transcription factor (Homo sapiens), O75030; actives 0.91% (n = 650,000); AID 1259374, 2018; in the data active = inhibition above about 50%;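 note: 0% = vehicle wells with protein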
* hit, by the source's call; ! = not active in a repeat.

SMILES	GPR151 activ	TEAD-YAP inh	FBW7 act	MITF inh
CS(=O)(=O)Nc1cccc(-c2cnc3c(Nc4ccc5[nH]ccc5c4)nccn23)c1	-1.2	90.0*	0.0	17.6
COc1ccc(-c2cnc3ccc(NCc4ccccn4)nn23)cc1	-0.7	45.3*	1.5	-7.8
C/C(=N/N1CCN(C)CC1)c1c(C(F)(F)F)[nH]n(-c2nc3ccccc3s2)c1=O	-8.0	49.2*	0.0	8.0
COc1ccc(C2C(C#N)=C(N)Oc3n[nH]c(C(F)(F)F)c32)cc1OC (configuration not stated)	-1.2	-3.7	0.1	-3.4
Clc1ccc(-c2nsc3c(N4CCN(Cc5ccccn5)CC4)ncnc23)cc1	-0.7	2.4	0.2	14.3
CC(=O)c1cccc(-c2nc(NCCCN3CCCC3=O)c3ncn(CCN4CCCC4=O)c3n2)c1	-1.1	0.1	-0.1	-6.9
COc1ccccc1C(=O)CSc1nc(C)cc(C)n1	1.2	-15.6	-0.1	-2.5
NC(=O)c1cnc(-c2ccc(N3CCOCC3)nc2)s1	-7.6	63.4*	-0.1	5.9
Cc1ccc(C(Nc2ccccn2)c2ccc3cccnc3c2O)s1 (configuration not stated)	0.4	81.0*	-0.3	35.3
Oc1ccc(/C=N/Nc2nc(Nc3ccccc3)nc(Nc3ccccc3)n2)c(O)c1	-0.1	50.8*	-0.2	7.7
O=C(Nc1sc2c(c1C(=O)O)CCCC2)c1ccccc1F	-5.9	51.7*	0.2	9.9
CC1=NC(C(F)(F)F)(C(F)(F)F)c2c(n(-c3ccc(Cl)cc3)c(=O)[nH]c2=O)N1	-0.2	8.8	0.1	1.6
Cc1ccc(S(=O)(=O)Nc2ccc3c(c2)N(C(=O)c2cccs2)CCC3)cc1	-0.3	49.6*	-0.1	24.5
COc1ccc(OC)c(C(=O)N2CCC3(CC2)Nc2ccccc2-n2cccc23)c1	2.1	-2.7	-0.2	16.5
Cc1nc(C)n(-c2ccc(Nc3ncc(Br)c(-c4cnn(C)c4)n3)cc2)n1	0.0	77.3*	-0.1	7.9
Nc1c(C(=O)Nc2ccc(Cl)cn2)sc2nc3c(cc12)CCC3	4.0	93.5*	0.3	12.1
CCC(=O)Nc1nc2c(s1)C(=O)CC(c1ccccc1)C2 (configuration not stated)	-0.3	52.1*	-0.1	-3.1
COc1ccc(N(CC(=O)Nc2cc(Cl)ccc2C)S(C)(=O)=O)cc1	-0.7	0.1	0.5	0.5
Cc1cc(C)n(-c2nnc(C)n2NC(=S)Nc2ccccc2)n1	-0.9	-2.9	0.0	11.8
Cc1ccc(/C=C2/SC(=S)N(CCS(=O)(=O)O)C2=O)o1	0.8	6.4	-1.2	56.3*
CCCOc1ccc(-c2cn3ccccc3n2)cc1	-8.0	79.0*	0.0	0.5
CC(=O)N1CCN(c2ccc(NC(=O)c3ccccc3)cc2)CC1	-1.0	-48.9	-0.2	37.6
Cc1ccc(NC2C=CS(=O)(=O)C2)cc1C (configuration not stated)	-2.6	32.5*	0.1	7.1
O=C(Nc1sc2c(c1C(=O)O)CCCCC2)c1ccccc1F	-7.9	56.4*	0.2	10.9
CCNc1nc(Oc2ccc(C(=O)OCC)cc2)nc(N(C)C)n1	0.5	-1.7	0.0	-13.2
SMILES	GPR151 activ	TEAD-YAP inh	FBW7 act	MITF inh
Cc1coc2c(C)c3oc(=O)cc(C)c3cc12	-0.3	-3.2	0.5	20.9
Cc1ccc(NC(=O)C(C)N2Cc3ccccc3C2=O)nc1 (configuration not stated)	-0.6	81.8*	0.1	5.1
COc1ccccc1C1CC(c2ccc(C(C)C)cc2)Nc2nnnn21 (configuration not stated)	-1.0	-4.2	0.0	3.0
CC1CN(C(=O)C(Cl)(Cl)Cl)C(C)CN1C(=O)C(Cl)(Cl)Cl (configuration not stated)	2.4	-1.7	0.0	-43.3
COc1cc(Nc2nc(Nc3cnccn3)nc3c2ncn3-c2ccsc2)cc(OC)c1OC	-2.3	37.8*	-0.2	21.0
O=C(CN1CCN(S(=O)(=O)c2cccc(F)c2)CC1)c1ccco1	0.7	3.8	0.0	-1.4
COc1cc2nc(CN3CCN(c4ccccc4O)CC3)nc(N)c2cc1OC	-0.7	-0.1	-1.4	2.0
O=C(NS(=O)(=O)c1ccc(I)cc1)C(Cl)Cl	-2.4	-0.1	0.7	4.8
Cc1nnc(SCC(=O)Nc2sc3c(c2C(N)=O)CCCC3)s1	-0.3	8.7	0.9	11.7
CN(C)C(=O)c1ccc(S(=O)(=O)N(Cc2ccco2)C2CC2)o1	-0.7	0.6	-0.1	-2.5
CCCC(=O)N1CCN(c2cc(C)c([N+](=O)[O-])cc2F)CC1C (configuration not stated)	-0.4	3.1	-0.1	-2.9
CC1(C)CC(=O)C2=C(C1)Nc1ccc3ccccc3c1C2c1ccccc1Cl (configuration not stated)	-0.1	2.9	0.3	13.6
Cn1/c(=N/C(=S)NC(=O)c2ccc(S(=O)(=O)N3CCCC3)cc2)sc2c3ccccc3ccc21	0.6	-0.6	0.1	-3.1
CC(C)(C)/C(=C\c1nc2ccccc2[nH]c1=O)NN	-6.2	80.6*	0.0	3.2
Cc1cc(C)n2nc(N)nc2n1	0.4	3.0	0.0	8.1
COc1ccc(C(=O)[C@@H]2[C@@H](c3ccccc3F)C(C#N)(C#N)[C@H]3C=Cc4ccccc4N23)cc1	0.4	66.9*	-0.1	-0.3
COc1ccc(-c2cn3cc(-c4ccc(F)cc4)nc3n2C)cc1	0.0	91.6*	-0.2	2.2
CCCc1[nH]n(-c2ccc(F)cc2)c(=O)c1C=NCCCN1CCOCC1	-1.3	-3.4	-0.2	0.6
CCOc1ccc(-c2cc(C(=O)N/N=C(\C)c3cccc(OC)c3)[nH]n2)cc1	-1.4	52.0*	-0.1	-1.5
O=C(CSc1nnc(-c2ccc3c(c2)OCO3)o1)Nc1ccc2c(c1)CCC2	-0.7	-43.6	-0.1	5.8
CC(C)(C)Nc1c(-c2ccco2)nc2cnccn12	0.2	-3.1	0.0	0.4
CCOC(=O)c1[nH]c(C)c(C(=O)Nc2ccccc2OCC)c1C	-0.1	57.6*	-0.2	-8.8
CCOc1ccc2cc(-c3ccccn3)c(=N)oc2c1	-8.8	59.3*	0.3	-15.2
CCN(CC)c1ccc(-c2c3cc(O)c(=O)cc-3oc3cc(O)c(O)cc23)cc1	-2.2	10.3	-0.3	109.9*
COc1cc(/C=C2\Oc3c(ccc(O)c3CN3CCCC3)C2=O)cc(OC)c1OC	1.2	32.1*	-0.2	-1.1
O=C(Nc1ccccc1)c1cccc(-c2ccccc2)n1	0.5	7.3	0.4	-9.2
Cc1noc(C)c1-c1nc(NCc2ccccc2)c2[nH]cnc2n1	-2.3	-24.7	0.4	16.4
O=C(c1ccccc1)c1ccc2c(c1)C(=O)N(c1cccc3ccccc13)C2=O	-0.3	-6.2	0.1	0.0
O=c1oc2c(O)c(O)cc3c(=O)oc4c(O)c(O)cc1c4c23	0.1	-3.4	-0.4	94.2*!
